The full ranking holds about 4,100 sequences; the median of “RBNS R-value (6-mer enrichment in protein-bound RNA vs input library)” is about 0.99, and the highest 2% start at about 1.4. The full list was thinned out, with the highest values kept by preference.
Tested on: PfIESI-1 RRM domain (Plasmodium falciparum ortholog aa 875-1232, GST fusion)
Assay: RBNS R-value (6-mer enrichment in protein-bound RNA vs input library) (ratio); higher = stronger binding preference; the methods of the paper give 50 / 100 / 500 nM protein instead
Protocol: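 RNA Bind-n-Seq: recombinant GST-tagged IESI-1 RRM domain was incubated at room temperature with a random 40-nt in vitro transcribed RNA library at 250, 500 or 1000 nM protein. Bound RNA was pulled down on glutathione beads and sequenced. R-value is the enrichment of each 6-mer in the bound RNA relative to the input library. Each 6-mer sits inside the random 40-mer context, not as an isolated oligo. Values are replicate 1 only.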

Sequence | RBNS R-value (protein concentration: 250 nM) | RBNS R-value (protein concentration: 500 nM) | RBNS R-value (protein concentration: 1000 nM)
CAGUAA | 0.864 | 0.913 | 0.866
GUGUGG | 0.869 | 0.812 | 0.921
GAUGUA | 1.25 | 1.39 | 1.2
AAUGAA | 0.954 | 1.1 | 1.03
AUGUGA | 1.15 | 1.26 | 1.14
GGAUCC | 1.04 | 0.978 | 1.05
UGAGUG | 1.07 | 1.11 | 1.06
UACCUA | 0.87 | 0.814 | 0.831
AUGAGA | 1.23 | 1.31 | 1.23
GAGAAU | 1.43 | 1.5 | 1.37
AAAUAA | 0.785 | 0.993 | 0.847
AAUUGA | 1.37 | 1.52 | 1.31
AAUGAC | 1.08 | 1.1 | 1.09
AAGGUA | 0.941 | 1.01 | 0.987
UAAUCC | 0.907 | 0.864 | 0.872
AUAUAC | 0.837 | 0.813 | 0.766
CGUUCA | 0.9 | 0.886 | 0.924
CCCUGA | 1.44 | 1.41 | 1.35
CUCCCU | 0.934 | 0.873 | 0.909
CUGGGC | 1.06 | 0.987 | 1.04
UCUGCG | 0.996 | 0.968 | 1
UAUGGG | 0.895 | 0.916 | 0.918
CCCUGG | 1.17 | 1.09 | 1.15

Sequence | RBNS R-value (protein concentration: 250 nM) | RBNS R-value (protein concentration: 500 nM) | RBNS R-value (protein concentration: 1000 nM)
CAUCAU | 0.806 | 0.8 | 0.838
AGAUAG | 0.998 | 1.07 | 1.04
UGCAAG | 0.989 | 1.01 | 1.03
CAAAGA | 1.13 | 1.21 | 1.2
AUCUGA | 1.24 | 1.3 | 1.19
GAAUGA | 1.47 | 1.55 | 1.36
AAUAAU | 0.738 | 0.867 | 0.789
AAUGAU | 2.28 | 2.5 | 1.88
GCCAUA | 0.918 | 0.859 | 0.881
UAUGUA | 0.792 | 0.805 | 0.771
UCGGGG | 1.04 | 0.984 | 1.05
AUAUGA | 1.1 | 1.23 | 1.07
AGUGAC | 1.02 | 1.05 | 1.03
AAAUGA | 1.42 | 1.6 | 1.38
CCCGAA | 1.44 | 1.33 | 1.35
GGUACC | 1.07 | 1 | 1.08
GCAUCC | 1.14 | 1.06 | 1.11
CCGGGA | 1.4 | 1.21 | 1.27
CUGACA | 1.13 | 1.11 | 1.11
ACCUGG | 1.19 | 1.11 | 1.17
CGAGAG | 1.29 | 1.22 | 1.27
UCCACU | 0.991 | 0.933 | 0.95
AUUAGU | 0.821 | 0.901 | 0.849

Sequence | RBNS R-value (protein concentration: 250 nM) | RBNS R-value (protein concentration: 500 nM) | RBNS R-value (protein concentration: 1000 nM)
AGCAGG | 1.02 | 1.05 | 1.12
CCAUCU | 0.967 | 0.915 | 0.956
AUCCUA | 0.949 | 0.898 | 0.9
ACGAGU | 1.04 | 1.06 | 1.02
AUUCCA | 1.24 | 1.23 | 1.22
AGGAUU | 1.04 | 1.06 | 1.06
CUUUUU | 0.934 | 0.932 | 0.919
CUGAUG | 2.47 | 2.58 | 1.97
GAUUCA | 1.44 | 1.56 | 1.35
UUAGAA | 0.943 | 1.05 | 0.999
GACUAA | 0.913 | 0.983 | 0.945
GACACG | 1.13 | 1.1 | 1.12
GAUGCC | 1.57 | 1.46 | 1.39
AACCAA | 0.985 | 1.04 | 1.01
AGGAUG | 1.1 | 1.1 | 1.12
CCGGGU | 1.19 | 1.08 | 1.17
CAUGUG | 0.924 | 0.964 | 0.964
GCACUA | 0.903 | 0.86 | 0.892
GUGAUA | 1.31 | 1.43 | 1.28
AGUAAA | 0.862 | 1.01 | 0.909
AAAAUA | 0.851 | 1.05 | 0.927
CUUUAU | 0.759 | 0.733 | 0.732
GACACC | 1.56 | 1.32 | 1.35

Sequence | RBNS R-value (protein concentration: 250 nM) | RBNS R-value (protein concentration: 500 nM) | RBNS R-value (protein concentration: 1000 nM)
CUAACC | 0.953 | 0.903 | 0.903
AUGAAU | 1.08 | 1.18 | 1.04
CGAUUA | 1.05 | 1.11 | 1.04
UGAUAG | 1.87 | 2.08 | 1.65
CCUCGA | 1.12 | 1.08 | 1.11
UACACG | 0.894 | 0.857 | 0.867
AUUGAG | 1.07 | 1.1 | 1.04
UGAUAA | 1.67 | 1.89 | 1.54
GAUGUC | 1.37 | 1.39 | 1.29
AGUACG | 0.91 | 0.935 | 0.91
GCCCUG | 1.19 | 1.1 | 1.14
CAUUCG | 1.02 | 0.992 | 1.04
UUAUGC | 0.832 | 0.799 | 0.831
CGAGGC | 1.15 | 1.08 | 1.17
GAUCGU | 0.85 | 0.817 | 0.886
UCGGGU | 0.945 | 0.901 | 1.01
UAAUGA | 1.05 | 1.2 | 1.03
AGUAGG | 0.965 | 0.969 | 1.02
GCACCC | 1.5 | 1.26 | 1.33
CCCCGA | 1.37 | 1.23 | 1.31
UGAUUU | 3 | 3.23 | 2.3
CAUUGC | 0.987 | 0.973 | 0.976
ACAACG | 0.949 | 0.979 | 0.966

From the supplement of paper PMC13392028
